“And” between values parts separate entries of the source, which are not always exact repeats. Equal entries are not always repeated. Records with an inconclusive call do not appear. Some compounds were tested as several samples or in several runs, with calls that do not always agree. The source made the active and inactive calls. Calls follow the shape of the dose curve; as a rule, active = well fitted curve in the direction sought with a large enough effect in the repeat runs; inconclusive = weak or mixed curves; inactive = no such curve, though single readings can be large; an effect the other way counts as inactive or inconclusive.

Assay [1] in a line: A CellTox Green Cytotoxicity Assay to monitor cytotoxicity in HEK293 cells - 40 hour (AID 1224871). Also: nearly all actives have a fitted effect of over 45% in size. Also: potency is read from the fitted curve at half-maximal effect. The gist of the method:
(§1)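 Fluorescence intensity, read at 0, 8, 16, 24, 32 and 40 h of compound treatment, reflected dye binding to DNA of dead HEK293 cells; compounds (23 nL, DMSO) were added 5 h after plating cells with reagent.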

Assay [2] is described as follows: qHTS RealTime-Glo MT Cell Viability Assay in HEK293 cells - 16 hour (AID 1224872). Also: top concentration of the series differs between compounds; nearly all actives have a fitted effect of over 50% in size. The gist of the method:
(§2)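 Assay medium contained NanoLuc luciferase plus cell-permeant prosubstrate, added with HEK293 cells at 600 cells/well. After 5 h at 37 C/5% CO2 compounds were added; plates stayed at 37 C for 40 h with serial luminescence reads.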

A short description of assay [3]: qHTS RealTime-Glo MT Cell Viability Assay in HepG2 cells - 8 hour (AID 1224873). Also: nearly all actives have a fitted effect of over 55% in size. The gist of the method:
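Real-time viability: cells seeded at 600 per well together with NanoLuc and cell-permeant prosubstrate, compounds added after 5 h incubation. Luminescence tracked at 0, 8, 16, 24, 32 and 40 h of exposure.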
(In general: qHTS replaces the single test concentration by a dilution series.)

Assay [4] is described as follows: qHTS RealTime-Glo MT Cell Viability Assay in HEK293 cells - 40 hour (AID 1224874). Also: nearly all actives have a fitted effect of over 50% in size. Also: potency is read from the fitted curve at half-maximal effect. The note with it: RealTime-Glo luminescence; max response: stronger effect = lower value. The gist of the method:
(§3)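 Viable HEK293 cells reduce a cell-permeant prosubstrate; the product diffuses out and is consumed by NanoLuc in the medium to give light. Compounds went in after a 5 h incubation and plates were read over the treatment course.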

Assay [5] can be described thus: A CellTox Green Cytotoxicity Assay to monitor cytotoxicity in HEK293 cells - 24 hour (AID 1224875). Also: series mostly up to about 77 µM; nearly all actives have a fitted effect of over 45% in size. The gist of the method:
as §1

A short description of assay [6]: A CellTox Green Cytotoxicity Assay to monitor cytotoxicity in HepG2 cells - 16 hour (AID 1224876). Also: nearly all actives have a fitted effect of over 45% in size. The gist of the method:
(§4)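 Using 1536-well format, dye-containing HepG2 suspension was seeded, allowed 5 h at 37 C/5% CO2, dosed by pintool with compounds, positive and negative controls, and imaged for fluorescence across 40 h.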

The nature of assay [7]: qHTS RealTime-Glo MT Cell Viability Assay in HepG2 cells - 32 hour (AID 1224877). Also: nearly all actives have a fitted effect of over 55% in size. The gist of the method:
(§5)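 qHTS, HepG2, 600 cells/well, RealTime-Glo (NanoLuc + prosubstrate) added with cells; 5 h preincubation; DMSO compound addition; 37 C; luminescence at 0/8/16/24/32/40 h.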

Assay [8] in a line: A CellTox Green Cytotoxicity Assay to monitor cytotoxicity in HepG2 cells - 24 hour (AID 1224878). Also: nearly all actives have a fitted effect of over 45% in size. The gist of the method:
as §4

Assay [9] in a line: A CellTox Green Cytotoxicity Assay to monitor cytotoxicity in HepG2 cells - 40 hour (AID 1224879). Also: nearly all actives have a fitted effect of over 40% in size. Also: potency is read from the fitted curve at half-maximal effect. The gist of the method: as §4
The nature of assay [10]: qHTS RealTime-Glo MT Cell Viability Assay in HEK293 cells - 0 hour (AID 1224880). The gist of the method: as §3
Assay [11] can be described thus: A CellTox Green Cytotoxicity Assay to monitor cytotoxicity in HEK293 cells - 32 hour (AID 1224881). Also: nearly all actives have a fitted effect of over 40% in size. Also: potency is read from the fitted curve at half-maximal effect. The gist of the method: as §1
Assay [12] is described as follows: A CellTox Green Cytotoxicity Assay to monitor cytotoxicity in HepG2 cells - 0 hour (AID 1224882). Also: nearly all actives have a fitted effect of over 35% in size. The gist of the method: as §4
The nature of assay [13]: A CellTox Green Cytotoxicity Assay to monitor cytotoxicity in HepG2 cells - 32 hour (AID 1224883). Also: nearly all actives have a fitted effect of over 50% in size. The gist of the method: as §4
Assay [14] can be described thus: A CellTox Green Cytotoxicity Assay to monitor cytotoxicity in HEK293 cells - 8 hour (AID 1224884). Also: nearly all actives have a fitted effect of over 35% in size. The gist of the method:
as §1

A short description of assay [15]: qHTS RealTime-Glo MT Cell Viability Assay in HepG2 cells - 16 hour (AID 1224885). Also: nearly all actives have a fitted effect of over 50% in size. The gist of the method:
as §5

Assay [16] in a line: qHTS RealTime-Glo MT Cell Viability Assay in HEK293 cells - 24 hour (AID 1224886). Also: nearly all actives have a fitted effect of over 50% in size. Also: potency is read from the fitted curve at half-maximal effect. The gist of the method:
as §2

Assay [17] is described as follows: qHTS RealTime-Glo MT Cell Viability Assay in HEK293 cells - 8 hour (AID 1224887). The gist of the method: as §3
A short description of assay [18]: A CellTox Green Cytotoxicity Assay to monitor cytotoxicity in HEK293 cells - 16 hour (AID 1224888). Also: nearly all actives have a fitted effect of over 35% in size. The gist of the method: as §1
The nature of assay [19]: qHTS RealTime-Glo MT Cell Viability Assay in HepG2 cells - 0 hour (AID 1224889). Also: nearly all actives have a fitted effect of over 50% in size. The gist of the method:
as §5

The nature of assay [20]: A CellTox Green Cytotoxicity Assay to monitor cytotoxicity in HepG2 cells - 8 hour (AID 1224890). Also: nearly all actives have a fitted effect of over 45% in size. The gist of the method:
as §4
% is scaled to controls: 0 for no effect and ±100 for the full control effect.

`OC1CCCc2ccccc21` (stereo not given): the Potency result in [1], in [2], in assay [3], in [5], in assay [6] and in assay [7] was “inactive” each time. Also, the Potency result in assay [8], in assay [9], in assay [10], in [11], in assay [12] and in assay [13] was “inactive” throughout. Besides, the Potency result in [14], in assay [15], in [16], in assay [17], in [18] and in assay [19] was “inactive” in each case. Besides, the Potency entry in [20] is “inactive”. The max response in [4] is -0.638% (inactive).

In the case of `O=C(O)Cc1ccccc1Nc1c(Cl)cccc1Cl`, the Potency entry in assay [1], in assay [2], in assay [3], in [5], in assay [6] and in [7] was “inactive” each time. The Potency entry in assay [8], in assay [9], in assay [10], in assay [11], in assay [12] and in [13] was “inactive” in each case. Also, the Potency result in [14], in assay [15], in assay [16], in assay [17], in assay [18] and in assay [19] was “inactive” each time. Moreover, the Potency result in assay [20] was “inactive”. In [4], the max response is 15.1% (inactive) and 6.54% (inactive).

Consider `C1CCC(SSC2CCCCC2)CC1`, for which the Potency result in assay [1], in assay [2], in [3], in assay [5], in assay [6] and in [7] was “inactive” throughout. Also, the Potency entry in assay [8], in assay [9], in assay [10], in [11], in [12] and in [13] was “inactive” each time. In addition, the Potency result in assay [14], in assay [15], in [16], in assay [17], in assay [18] and in assay [19] was “inactive” throughout. Moreover, in assay [20], the Potency entry was “inactive”. In addition, the max response in assay [4] was -7.62% (inactive).

With `CCc1ccc(Br)cc1`, the Potency entry in assay [1], in [2], in assay [3], in assay [5], in [6] and in assay [7] was “inactive” in each case. The Potency entry in assay [8], in assay [9], in assay [10], in [11], in assay [12] and in [13] was “inactive” throughout. The Potency result in assay [14], in [15], in assay [16], in assay [17], in assay [18] and in assay [19] was “inactive” each time. Besides, in [20], the Potency entry is “inactive”. The max response in assay [4] is 5.1% (inactive).

For `CC(CO)Oc1ccccc1` (stereo not given), the Potency entry in assay [1], in assay [2], in [3], in assay [5], in [6] and in assay [7] was “inactive” each time. In addition, the Potency entry in assay [8], in assay [9], in assay [10], in [11], in [12] and in assay [13] was “inactive” throughout. Moreover, the Potency entry in assay [14], in assay [15], in assay [16], in [17], in assay [18] and in assay [19] was “inactive” throughout. Further, the Potency result in [20] was “inactive”. The max response in assay [4] was -11% (inactive).

Regarding `CC1(C)CC(O)CC(C)(C)N1`, the Potency result in [1], in assay [2], in [3], in assay [5], in [6] and in [7] was “inactive” throughout. The Potency entry in assay [8], in assay [9], in assay [10], in assay [11], in assay [12] and in [13] was “inactive” each time. Further, the Potency result in assay [14], in assay [15], in assay [16], in [17], in [18] and in assay [19] was “inactive” each time. Also, the Potency entry in assay [20] is “inactive”. The max response in assay [4] is -4.64% (inactive).

In the case of `Oc1c(I)cc(Cl)c2cccnc12`, the Potency was 12.3 µM (active) and inactive in assay [1]; 24.5 µM (active) in assay [4]; 34.6 µM (active) and 5.35 µM (active) in [9]; 10.9 µM (active) and inactive in assay [11]; 34.6 µM (active) and inactive in assay [16]. For the same compound, the Potency result in [2], in assay [3], in [5], in assay [6], in assay [7] and in assay [8] was “inactive” throughout. For the same compound, the Potency result in assay [10], in [12], in assay [13], in assay [14], in assay [15] and in [17] was “inactive” throughout. For the same compound, the Potency result in assay [18], in assay [19] and in assay [20] was “inactive” each time.

As for `CCc1cccc(CC)c1NC(=O)CN(CC(=O)O)CC(=O)O`, the Potency entry in assay [1], in assay [2], in assay [3], in assay [5], in assay [6] and in assay [7] was “inactive” in each case. The Potency entry in [8], in [9], in assay [10], in assay [11], in assay [12] and in [13] was “inactive” throughout. Moreover, the Potency result in [14], in assay [15], in assay [16], in assay [17], in assay [18] and in assay [19] was “inactive” throughout. The Potency entry in assay [20] is “inactive”. Further, the max response in assay [4] is 1.69% (inactive).

Regarding `C=C(C)c1cccc(C(=C)C)c1`, the Potency entry in assay [1], in assay [2], in assay [3], in assay [5], in assay [6] and in assay [7] was “inactive” in each case. For the same compound, the Potency result in assay [8], in assay [9], in assay [10], in [11], in assay [12] and in [13] was “inactive” in each case. The Potency entry in assay [14], in assay [15], in assay [16], in assay [17], in assay [18] and in assay [19] was “inactive” throughout. Also, the Potency result in assay [20] is “inactive”. For the same compound, in [4], the max response was -0.359% (inactive).

On to `Clc1ccnc(Cl)n1`, for which the Potency entry in assay [1], in [2], in assay [3], in assay [5], in [6] and in assay [7] was “inactive” each time. Further, the Potency result in assay [8], in [9], in [10], in assay [11], in assay [12] and in [13] was “inactive” each time. The Potency result in assay [14], in assay [15], in assay [16], in assay [17], in assay [18] and in assay [19] was “inactive” each time. For the same compound, the Potency entry in [20] is “inactive”. For the same compound, in assay [4], the max response was 11.8% (inactive).

With `NC(=S)NC(N)=S`, the Potency result in assay [1], in assay [2], in assay [3], in assay [5], in assay [6] and in assay [7] was “inactive” in each case. For the same compound, the Potency entry in assay [8], in [9], in assay [10], in assay [11], in assay [12] and in assay [13] was “inactive” each time. Also, the Potency result in assay [14], in assay [15], in assay [16], in assay [17], in assay [18] and in assay [19] was “inactive” each time. The Potency entry in assay [20] was “inactive”. Moreover, in [4], the max response is -1.4% (inactive).

`Nc1nc(N)nc(-c2cc(Cl)ccc2Cl)n1`: the Potency result in [1], in [2], in assay [3], in assay [5], in [6] and in assay [7] was “inactive” throughout. Further, the Potency entry in [8], in [9], in assay [10], in assay [11], in assay [12] and in assay [13] was “inactive” throughout. For the same compound, the Potency result in assay [14], in assay [15], in [16], in assay [17], in assay [18] and in [19] was “inactive” each time. In assay [20], the Potency result was “inactive”. In assay [4], the max response is 3.58% (inactive).

The record behind these values is PubChem BioAssay (Tox21).
